Test results: the supplement of paper PMC6555819

What was measured:
Test in all cases: PBM binding z-score (relative to random genomic background probes); higher = stronger binding; sequences stand for … in GC…GCGATTGACAGCGTAGAATGAAGG
[1] = system: PPARg:RXRa DBDmut IVT, anti-RXR (DBD mutation: RXRa K156A/R161A, NR concentration 270 nM, RXRa partner concentration 90 nM)
How it was run: (§1)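 The probes on custom Agilent 4×180K protein-binding microarrays were double-stranded, with 34-nt variable regions bearing direct-repeat seeds, single-nucleotide variants, half-site ablations and random human genomic background sequences. Incubation lasted 1 h with ligand-free nuclear receptor dimers in PBS pH 7.4, 2% milk, 0.02% Triton X-100, 1 mM DTT, 0.2 mg/mL BSA and 0.4 mg/ml salmon testes DNA. Antibodies against each partner (one per run) detected bound dimers, and fluorescence scans were regression-normalized. Binding z-scores take the random background probes as reference.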

[2] = system: PPARg:RXRa IVT, anti-PPARg (NR concentration 270 nM, RXRa partner concentration 90 nM)
How it was run: as §1

[3] = system: PPARg DBDmut:RXRa IVT, anti-PPARg (DBD mutation: PPARg1 K132A/R137A, NR concentration 270 nM, RXRa partner concentration 90 nM)
How it was run: as §1

[4] = system: PPARg DBDmut IVT, anti-PPARg (DBD mutation: PPARg1 K132A/R137A, NR concentration 270 nM)
How it was run: as §1

[5] = system: PPARg homodimer (NR concentration 180 nM)
How it was run: as §1

[6] = system: PXR:RXRa (NR concentration 270 nM, RXRa partner concentration 90 nM)
How it was run: as §1

[7] = system: PXR homodimer (NR concentration 270 nM)
How it was run: as §1

[8] = system: RARa:RXR (NR concentration 270 nM, RXRa partner concentration 90 nM)
How it was run: as §1

[9] = system: RARa homodimer (NR concentration 270 nM)
How it was run: as §1

[10] = system: RARb:RXRa (NR concentration 270 nM, RXRa partner concentration 90 nM)
How it was run: as §1

Sequence | PBM binding z-score [1] | PBM binding z-score [2] | PBM binding z-score [3] | PBM binding z-score [4] | PBM binding z-score [5] | PBM binding z-score [6] | PBM binding z-score [7] | PBM binding z-score [8] | PBM binding z-score [9] | PBM binding z-score [10]
ATCTCTAGGTAACCAGGTTCAGTGAATGCCGAAC | 3.75 | 3.09 | 0.459 | 0.795 | 1.07 | 0.948 | 0.388 | 0.808 | 0.438 | 0.668
TCGAGTAGGTTACCAATGGGGCATTTAGCTTTCT | 3.03 | 2.59 | -0.535 | -0.583 | -0.292 | 0.195 | -0.763 | 0.343 | -1.23 | 0.686
CGAATTAGGTCATTGACAGGACAGTGAATAGTAA | 8.21 | 7.99 | 4.24 | 2.12 | 2.32 | 1.77 | 0.55 | 2.57 | 0.994 | 3.73
GATACAGGGTCAGCTAGCGGCCAGAGTATGGAAA | 1.01 | 2.05 | 0.0696 | -0.868 | 1.51 | 2.37 | -0.651 | 3.79 | 0.418 | 3.96
CGTCCAAGGACAAAGGTCAGTGAAGAGATGACGG | 0.675 | 2.78 | -0.53 | -0.214 | 2.27 | 3.18 | 0.71 | 3.79 | 1.02 | 4.56
TCATATAGGTAAAGGTGAAGGTCGAACGATATGA | 4.25 | 4.21 | 1.49 | 1.44 | 1.37 | 1.57 | 0.53 | 2 | 0.708 | 2.45
CCTACTGGGCTATTCAGAGGTCATTGATCATATG | 2.84 | 2.73 | 0.261 | 0.0805 | 2.7 | 4.9 | 2.27 | 4.54 | 0.714 | 2.79
CCTAGTTGGTCAAGTTCACACACGCTATAGGTAC | 1.95 | 1.82 | 0.944 | 1.02 | 2.59 | 3.63 | 5.51 | 2.27 | 1.56 | 2.92
ACTTACGGGTAAACGAGGTTATAGCACGCGTATA | 0.828 | 1.16 | -0.07 | 0.0677 | 0.611 | 1.65 | 0.138 | 2.32 | 0.806 | 0.846
GGAACGAGGGCATTCGAGTGGATAGCATGGCGAT | 2.7 | 1.91 | 0.297 | -0.551 | -0.225 | 0.6 | -0.278 | 0.17 | -0.0575 | 1.74
CAAACTAGGTCAAGAGGTCAAAATCCGCTTCCCG | 7.82 | 8.13 | 1.85 | 1.15 | 4.78 | 5.89 | 1.57 | 7.65 | 1.73 | 5.35
CCTACTGGGCCATCAGGTCATTGAGATCAACGTT | 4.42 | 4.78 | 0.317 | 0.581 | 1.13 | 2.08 | 2.14 | 2.31 | -0.158 | 2.22
